# Experimental data: PubChem BioAssay (NCI)
# The panel holds about 79,000 compounds, 15% with a hit somewhere; the sample as a whole holds those more often. Values without a mark were called inactive. Calls of active or inactive are those of the source. No stated cut-off is given here; in the data, active means growth inhibition above about 70%; inactive means the rest.
# Assay: NCI Yeast Anticancer Drug Screen. Data for the cln2 rad14 strain (AID 165);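 further: 0% = growth equal to vehicle treated cultures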
# Conditions: S. cerevisiae cln2 rad14 strain, at 50.0 µM, hits give high values
# Description: Growth inhibition of yeast strains with defined genetic alterations is measured as a screen for potential anti-cancer activity. Selected strains with alterations in DNA damage repair or cell cycle control were exposed to compounds and growth inhibition was measured relative to vehicle treated controls. The strain used in this assay is cln2 rad14
row,SMILES,growth inhibition
1,CN(C)CCC(=O)c1ccc(O)cc1,-22.2%
2,CC(=O)Cc1cc(-c2cc(CC(C)=O)[nH]n2)n[nH]1,-25.5%
3,COc1cccc(Sc2ccc([N+](=O)[O-])c3no[n+]([O-])c23)c1,83.3% (active)
4,CCS(=O)(=O)CCCl,5.9%
5,O=C1NC(=O)C2C(=O)NC(=O)C1C21CCc2ccccc21 (stereo not given),-4.25%
6,CN(C)C(C)(C)CC(C)(C)C,4.85%
7,CCOc1ccc(Br)cc1/C=N\N=C\c1cc(Br)ccc1OCC,13.3%
8,OCC(O)C(O)C(O)C(O)/C=N/O (stereo not given),-6.7%
9,CC(C)(N)COS(=O)(=O)O,-6.9%
10,Cc1cccc([N+](=O)[O-])c1Cl,10.6%
11,CC(=O)Nc1cccc(NC(C)=O)n1,-5%
12,COc1cc2nn(-c3ccccc3N)nc2cc1OC,14.7%
13,CCCCCCCCCCCCCCCCC1CC(=O)OC1=O (stereo not given),4.3%
14,CCCCN(CCCC)CCCO,-27.7%
15,CC(C)CCCC(=O)O,27.8%
16,N#Cc1c(N)sc(=S)c2c1CCCC2,1.8%
17,O=C(O)c1cccc([N+](=O)[O-])c1O,-0.7%
18,CC1CCC(C(=O)O)N1 (stereo not given),4.45%
19,CC(=O)Nc1c(C)cc(C)cc1C,-11.8%
20,CCN(CC)CCNc1ccc(CO)c2sc3ccccc3c(=O)c12,2.6%

row,SMILES,growth inhibition
1,Oc1ccccc1O,-11.7%
2,CC1(C)OC(=O)C(c2ccsc2)C(=O)O1,32.8%
3,N#CCCc1ccc(O)cc1,1.55%
4,CC(=O)OCC(=O)[C@@]1(O)CC[C@H]2[C@@H]3CC[C@@H]4C[C@H](O)CC[C@]4(C)[C@H]3C(=O)C[C@@]21C,7.75%
5,Cc1cc(O)ccc1O,-5.05%
6,O=C1OC(=O)C2C1C1(Cl)C(Cl)=C(Cl)C2(Cl)C2C(=O)OC(=O)C21 (stereo not given),-9.45%
7,CN(C)C(=O)Oc1cccc([N+](C)(C)C)c1,-60.9%
8,COc1ccc(C2OC(N)=C(O)C2=O)cc1OC (stereo not given),11.2%
9,O=C(CCl)Nc1ccc2c(c1)C(=O)c1ccc(NC(=O)CCl)cc1C2=O,1.7%
10,Sc1ccc(Nc2c3ccccc3nc3ccccc23)cc1,7.3%
11,CCCC(C)OCC(=O)O (stereo not given),4.35%
12,O=S(=O)(O)c1ccc(O)c2ccccc12,-30.1%
13,O=C(/C=C\c1ccc(O)cc1)c1ccccc1,8.6%
14,CCCCC1(CC)COC(CCC)OC1 (stereo not given),-22.6%
15,COCCOCCCl,-7.95%
16,Nc1ccc(N)c([N+](=O)[O-])c1,-39%
17,COc1nc(N)nc2c1ncn2C1OC(CO)CC1O (stereo not given),10.9%
18,C[N+](C)=c1ccc2nc3c(cc(Nc4ccccc4)c4ccccc43)oc-2c1,29.6%
19,Cc1ccc(O)c(C(=O)c2ccccc2)c1,-8.8%
20,CN(C)CCN(C)CC(C)(C)C(=O)/C=C/c1ccc(Cl)cc1,-2.65%
